The source of these data is PubChem BioAssay.

Calls of active or inactive are those of the source.

The nature of assay [1]: binders of probe aFSTL3 on microarray, primary screen, stem cell growth factor project, biochemical, small-molecule microarray, fluorescence 635/667 (AID 1064).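 Further: measures binding of the biotinylated anti-FSTL3 antibody to printed compounds.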 The conditions noted are these: higher = more signal.
Assay [2] in a line: binders from COS7 lysate, DM2A8 probe, primary screen, torsin A project, cell lysate, small-molecule microarray, fluorescence 635/667 (AID 1065). The settings on record: higher = more signal, COS7 lysate expressing mutant human TOR1A.
A short description of assay [3]: binders of probe aFGF2 on microarray, primary screen, stem cell growth factor project, biochemical, small-molecule microarray, fluorescence 635/667 (AID 1067).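 Further: measures binding of biotinylated aFGF2 protein to printed compounds on slides; z-score merges feature fluorescence and signal-to-noise across triplicate slides.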 The conditions noted are these: higher = more signal.
Assay [4] is described as follows: binders of probe aFGF10 on microarray, primary screen, stem cell growth factor project, biochemical, small-molecule microarray, fluorescence 635/667 (AID 1071).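 Further: score merges 667 nm spot intensity and signal to noise from triplicate slides.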 The settings on record: higher = more signal.
Assay [5] has as its target Neurogenic locus notch homolog protein 2 (Homo sapiens) (UniProt Q04721). Kind of assay: Notch2 binders on small-molecule microarrays, primary screen, biochemical, small-molecule microarray, 635 nm fluorescence, stem cell growth factors (AID 1073). The conditions noted are these: Notch2 binding, higher = more signal.
In assay [6] the target is Pro-neuregulin-1, membrane-bound isoform (Homo sapiens) (UniProt Q02297). Kind of assay: NRG1 binders on small-molecule microarrays, primary screen, psychiatric disease protein project, biochemical, small-molecule microarray, fluorescence 635/667 (AID 1075).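 Further: score combines 667 nm spot fluorescence with signal to noise.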 The settings on record: NRG1 binding, 635 nm fluorescence, higher = more signal.
In assay [7] the test system is Neuregulin-1 EGF-like domain. As to the kind of experiment: binders of neuregulin-1 EGF-like domain, primary screen, biochemical, small-molecule microarray, 635 nm fluorescence (AID 1081).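 Further: binding of the protein to compounds printed on small-molecule microarray slides.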 The settings on record: small-molecule microarray binding, higher = more signal.
The nature of assay [8]: FRG1 promoter luciferase signal modulators, primary screen, FRG1 inhibition for FSHD, cell-based, C2C12 myotubes, firefly/Renilla luciferase, luminescence (AID 1084). The settings on record: higher = more signal, called active from +8 up or from −8 down.
Assay [9] in a line: binders of probe aFST on microarray, primary screen, stem cell growth factor project, biochemical, small-molecule microarray, fluorescence 635/667 (AID 1086).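 Further: score merges 667 nm fluorescence with signal-to-noise of each printed compound spot.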 The conditions noted are these: higher = more signal.
Assay [10] can be described thus: binders of probe aHhip on microarray, primary screen, stem cell growth factor project, biochemical, small-molecule microarray, fluorescence 635/667 (AID 1087).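 Further: score merges spot fluorescence at 667nm with spot signal to noise ratio.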 The settings on record: higher = more signal.

Neurogenic locus notch homolog protein 2 (Homo sapiens), sequence (Q04721 whole entry, looked up, canonical isoform): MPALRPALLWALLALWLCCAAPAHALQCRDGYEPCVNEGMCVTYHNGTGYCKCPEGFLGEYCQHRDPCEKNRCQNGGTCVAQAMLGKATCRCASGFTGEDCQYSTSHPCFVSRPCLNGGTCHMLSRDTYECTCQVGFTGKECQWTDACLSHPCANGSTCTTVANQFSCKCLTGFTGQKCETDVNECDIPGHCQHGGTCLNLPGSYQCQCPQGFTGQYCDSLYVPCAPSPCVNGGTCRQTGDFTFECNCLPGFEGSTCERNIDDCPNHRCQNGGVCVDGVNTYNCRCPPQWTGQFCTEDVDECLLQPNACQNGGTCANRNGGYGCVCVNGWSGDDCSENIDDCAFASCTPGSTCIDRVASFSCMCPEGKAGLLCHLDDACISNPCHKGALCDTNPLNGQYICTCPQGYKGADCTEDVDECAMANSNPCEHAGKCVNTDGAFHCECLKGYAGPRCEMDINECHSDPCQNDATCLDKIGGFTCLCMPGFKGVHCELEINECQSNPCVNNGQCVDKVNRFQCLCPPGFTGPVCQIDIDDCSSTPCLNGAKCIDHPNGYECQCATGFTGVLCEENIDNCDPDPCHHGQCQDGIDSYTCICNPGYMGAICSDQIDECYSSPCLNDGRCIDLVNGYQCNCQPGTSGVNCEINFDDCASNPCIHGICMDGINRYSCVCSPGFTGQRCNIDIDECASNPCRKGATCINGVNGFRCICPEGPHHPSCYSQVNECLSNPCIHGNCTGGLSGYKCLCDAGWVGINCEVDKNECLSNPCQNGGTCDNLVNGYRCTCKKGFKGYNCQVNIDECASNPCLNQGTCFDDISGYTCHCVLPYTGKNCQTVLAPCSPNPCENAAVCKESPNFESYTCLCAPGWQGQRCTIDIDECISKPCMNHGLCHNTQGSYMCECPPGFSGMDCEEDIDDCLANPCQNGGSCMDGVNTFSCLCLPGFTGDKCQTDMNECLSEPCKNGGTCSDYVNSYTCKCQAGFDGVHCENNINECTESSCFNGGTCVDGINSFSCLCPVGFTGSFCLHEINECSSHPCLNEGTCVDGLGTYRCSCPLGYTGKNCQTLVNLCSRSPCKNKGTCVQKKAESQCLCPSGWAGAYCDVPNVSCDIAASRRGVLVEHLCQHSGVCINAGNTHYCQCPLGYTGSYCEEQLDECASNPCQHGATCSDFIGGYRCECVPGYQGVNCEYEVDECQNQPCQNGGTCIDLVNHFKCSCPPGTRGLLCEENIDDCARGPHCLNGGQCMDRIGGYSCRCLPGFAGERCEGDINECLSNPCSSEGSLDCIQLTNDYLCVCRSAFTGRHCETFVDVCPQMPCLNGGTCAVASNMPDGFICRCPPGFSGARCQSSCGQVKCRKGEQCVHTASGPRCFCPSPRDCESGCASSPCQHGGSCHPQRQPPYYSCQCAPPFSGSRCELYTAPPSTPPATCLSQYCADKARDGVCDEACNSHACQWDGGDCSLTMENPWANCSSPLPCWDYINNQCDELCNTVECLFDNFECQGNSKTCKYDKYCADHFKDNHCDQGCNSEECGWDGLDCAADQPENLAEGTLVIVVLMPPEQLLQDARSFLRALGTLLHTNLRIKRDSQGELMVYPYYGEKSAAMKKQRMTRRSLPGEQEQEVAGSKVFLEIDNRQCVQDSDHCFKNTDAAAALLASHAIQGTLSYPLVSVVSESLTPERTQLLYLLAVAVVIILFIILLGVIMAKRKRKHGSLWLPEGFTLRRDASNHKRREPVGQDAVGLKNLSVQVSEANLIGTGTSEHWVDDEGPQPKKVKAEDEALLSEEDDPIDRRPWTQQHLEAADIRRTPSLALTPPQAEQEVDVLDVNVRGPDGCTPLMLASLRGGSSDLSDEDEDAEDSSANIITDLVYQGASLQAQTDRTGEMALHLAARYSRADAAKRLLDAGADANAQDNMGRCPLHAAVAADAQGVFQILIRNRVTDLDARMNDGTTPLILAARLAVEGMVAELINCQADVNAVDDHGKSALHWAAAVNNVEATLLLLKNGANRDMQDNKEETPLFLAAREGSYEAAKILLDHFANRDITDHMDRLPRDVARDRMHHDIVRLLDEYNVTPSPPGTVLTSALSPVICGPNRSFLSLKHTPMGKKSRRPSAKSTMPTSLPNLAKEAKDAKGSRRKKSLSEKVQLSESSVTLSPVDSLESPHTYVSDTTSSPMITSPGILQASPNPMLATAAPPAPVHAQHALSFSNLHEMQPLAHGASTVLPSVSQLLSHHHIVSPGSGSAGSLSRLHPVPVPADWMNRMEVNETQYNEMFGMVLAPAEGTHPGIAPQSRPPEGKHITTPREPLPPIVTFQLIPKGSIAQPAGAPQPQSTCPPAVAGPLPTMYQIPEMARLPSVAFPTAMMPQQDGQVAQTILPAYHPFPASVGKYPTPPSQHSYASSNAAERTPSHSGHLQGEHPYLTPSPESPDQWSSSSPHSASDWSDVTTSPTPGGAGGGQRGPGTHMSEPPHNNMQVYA
Pro-neuregulin-1, membrane-bound isoform (Homo sapiens), sequence (Q02297 whole entry, looked up, the tested form may be a part, canonical isoform): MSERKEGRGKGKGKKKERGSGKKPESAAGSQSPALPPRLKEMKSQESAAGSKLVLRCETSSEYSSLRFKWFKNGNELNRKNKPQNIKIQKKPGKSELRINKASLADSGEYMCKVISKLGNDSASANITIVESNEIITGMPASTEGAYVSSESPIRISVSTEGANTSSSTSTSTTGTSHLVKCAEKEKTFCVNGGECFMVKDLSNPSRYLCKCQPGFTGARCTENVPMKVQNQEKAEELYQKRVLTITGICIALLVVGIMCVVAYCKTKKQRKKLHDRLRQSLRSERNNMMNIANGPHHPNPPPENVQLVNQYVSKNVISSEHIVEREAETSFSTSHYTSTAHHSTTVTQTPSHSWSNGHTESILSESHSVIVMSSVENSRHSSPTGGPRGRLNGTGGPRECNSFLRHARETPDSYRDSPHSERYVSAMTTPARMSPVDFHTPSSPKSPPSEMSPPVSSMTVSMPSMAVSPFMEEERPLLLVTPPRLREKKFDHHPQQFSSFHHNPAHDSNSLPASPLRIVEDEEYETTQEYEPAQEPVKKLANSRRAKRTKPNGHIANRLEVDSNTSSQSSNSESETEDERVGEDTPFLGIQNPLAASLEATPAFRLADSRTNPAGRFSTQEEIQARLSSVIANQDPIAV

Regarding `CC(c1ccccc1)C(O)C1C=CC2C(=O)N(c3ccccc3)C(=O)C2N1Nc1ccccc1` (stereo not given), the composite z-score in [1] was -0.245; in assay [2] it was 0.2; in assay [3] it was 0.0878; in assay [4] it was 1.13; in assay [5] it was 1.55; in assay [6], 1.53. Moreover, the composite z-score in [7] is 1.34; in [9], 1.38; in assay [10], 0.179. In addition, in assay [8], the z-score was -1.41 (inactive).

For the molecule `COCC(=C=CC[C@H](O)c1cccc(OCCO)c1)CCO`, the composite z-score is -0.44 in assay [1]; -0.625 in [2]; -0.0347 in assay [3]; 0.242 in [4]; -0.137 in [5]; 1.12 in [6]. In addition, the composite z-score in assay [7] was 0.711; in assay [9], 0.235; in [10], -0.0645. Besides, the z-score in [8] is 1.02 (inactive).

As for `OCCCC1=CC(C2CC2)N(Cc2cccc(OC(F)(F)F)c2)CC1` (stereo not given), the composite z-score in assay [1] is -0.367; in [2] it was 0.406; in assay [3] it was -0.208; in assay [4], -0.771; in assay [5], -0.464; in [6], -0.106. In addition, the composite z-score in [7] was 0.677; in assay [9] it was -0.658; in assay [10], -0.0373. Moreover, the z-score in assay [8] is 0.606 (inactive).

On to `C=CCNC(=O)[C@@H]1[C@H]2C(=O)O[C@H](c3ccccc3)[C@H](c3ccccc3)N2[C@H](c2ccc(OCCO)cc2)[C@@]12C(=O)N(C(=O)OCCOC)c1ccc(C#CCC(C(=O)OC)C(=O)OC)cc12`, for which the composite z-score in assay [1] is -0.426; in assay [2] it was 1.25; in [3], 0.0408; in assay [4] it was 1.05; in assay [5] it was 1.1; in assay [6], 1.48. The values for the composite z-score in [7], in assay [9] and in assay [10] were 1.12, 0.88 and 0.386, respectively. For the same molecule, the z-score in [8] was 1.26 (inactive).

As to `COC(=O)[C@@]1(Cc2ccccc2)[C@H]2c3cc(C(=O)N4CCCC4)n(Cc4c(CO)[nH]cc(C)c4=O)c3C[C@H]2CN1C(=O)c1ccccc1`, the composite z-score in assay [1] was 1.13; in assay [2], -0.0496; in [3], 0.2; in assay [4], 0.647; in [5], 1.63; in assay [6], 1.96. Moreover, the composite z-score in [7] was 1.17; in assay [9], 0.915; in assay [10], -0.121. Further, the z-score in [8] was 1.39 (inactive).

In the case of `COc1cc(OC)c(C(O)C2C=CC3C(=O)NC(=O)C3N2Nc2ccccn2)cc1Br` (stereo not given), the composite z-score in assay [1] was 0.159; in assay [2], 0.56; in assay [3], -0.0494; in assay [4], 0.561; in [5], 1.24; in assay [6], 1.48. The composite z-score in assay [7] is 1.44; in assay [9] it was 0.0594; in assay [10], -0.141. Further, in assay [8], the z-score is 1.21 (inactive).

On to `C=C(CCCC)/C(=C/C[C@H](OC(C)=O)c1ccccc1OCCO)c1cnc2ccccc2c1`, for which the composite z-score in assay [1] is -0.279; in [2], 0.0976; in [3], -0.115; in assay [4], 0.506; in assay [5] it was 0.3; in assay [6] it was 0.324. Moreover, the results for the composite z-score in assay [7], in [9] and in [10] were 1.04, 0.162 and 0.0505, respectively. Moreover, the z-score in assay [8] is -1.48 (inactive).

With `COCCCNC(=O)[C@@]1(Cc2ccccc2CN=[N+]=[N-])N=C(c2ccc(OCCCO)cc2)O[C@H]1c1ccccc1CN=[N+]=[N-]`, the composite z-score was -0.152 in [1]; 0.321 in assay [2]; 0.154 in assay [3]; 0.916 in assay [4]; 1.27 in assay [5]; 1.96 in assay [6]. The values for the composite z-score in assay [7], in assay [9] and in assay [10] were 1.11, 1.43 and -0.286, respectively. The z-score in assay [8] is 0.399 (inactive).

Regarding `CN1C(=O)C2C=CC(C(O)c3ccc(F)cc3)N(N(c3ccccc3)c3ccccc3)C2C1=O` (stereo not given), the composite z-score in assay [1] is 0.5; in [2] it was -0.123; in assay [3], -0.0446; in assay [4], 0.122; in assay [5], 0.822; in assay [6], 1.28. In addition, the figures for the composite z-score in [7], in [9] and in [10] were 1.03, 0.56 and -0.107, respectively. In addition, the z-score in assay [8] is -0.368 (inactive).

`CCCCN1CC=CC23O[C@@H]4/C=C\CCCOC(=O)C4[C@H]2C(=O)N(CCCO)[C@@H]3C1=O` (stereo not given in full): the composite z-score in [1] was 0.228; in [2], -0.7; in assay [3], -0.036; in assay [4], -0.0326; in assay [5], -0.913; in [6] it was 0.817. Also, the values for the composite z-score in assay [7], in assay [9] and in assay [10] were 1.46, -0.629 and -0.318, respectively. Also, the z-score in [8] is 0.829 (inactive).

For the molecule `O=C1OCC=C[C@H]2OC34C=CCN(CCN5CCOCC5)C(=O)[C@H]3N(CCO)C(=O)[C@@H]4[C@@H]12` (stereo not given in full), the composite z-score is -0.341 in [1]; -0.483 in assay [2]; -0.0985 in assay [3]; -0.659 in assay [4]; -0.273 in [5]; 0.605 in assay [6]. Further, the composite z-score in assay [7] was 0.242; in assay [9], -0.218; in [10] it was -0.412. In assay [8], the z-score is 1.02 (inactive).

`Cc1ccc(S[C@]2(C(=O)O)CC(=O)N(Cc3ccccc3C(F)(F)F)[C@@H]2c2ccc(CO)cc2I)cc1`: the composite z-score in assay [1] was -0.0699; in assay [2], 0.979; in [3], -0.1; in [4] it was -0.0146; in assay [5] it was -1.23; in [6] it was 0.695. Further, the composite z-score in assay [7] was 0.559; in assay [9], -0.387; in [10] it was -0.334. Further, the z-score in assay [8] was 0.371 (inactive).

For the molecule `COCCCNC(=O)[C@@H]1c2ccccc2C(=O)N(Cc2ccccc2OC)[C@H]1c1ccc(CO)cc1`, the composite z-score in assay [1] was -0.169; in assay [2], 0.64; in assay [3], -0.0021; in assay [4] it was 0.584; in assay [5], 0.239; in assay [6] it was 1.8. For the same molecule, the composite z-score in assay [7] was 1.34; in assay [9], -0.0311; in [10], -0.0645. The z-score in assay [8] was -1.57 (inactive).
